Compound activity deposited in PubChem by National Center for Advancing Translational Sciences (NCATS).
Sampled rows, rich in hits. Any-hit rate of the full collection: about 3.3%.
AmpC inh detg: qHTS Inhibitors of AmpC Beta-Lactamase (assay with detergent) | P00811 | AmpC hydrolysis of nitrocefin, absorbance 480 nm, 0.01% Triton | Potency, µM (doses to about 114 µM), for the others: at the top dose activity change, negative = inhibition, usual class: inhibitors | 370,000 tested, 0.041% active | AID 485294, 2010;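 further: 0% = no-compound wells and -100% = no-enzyme wells; nearly all actives have a fitted effect of over 25% in size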
Target sequence (P00811 whole entry, looked up): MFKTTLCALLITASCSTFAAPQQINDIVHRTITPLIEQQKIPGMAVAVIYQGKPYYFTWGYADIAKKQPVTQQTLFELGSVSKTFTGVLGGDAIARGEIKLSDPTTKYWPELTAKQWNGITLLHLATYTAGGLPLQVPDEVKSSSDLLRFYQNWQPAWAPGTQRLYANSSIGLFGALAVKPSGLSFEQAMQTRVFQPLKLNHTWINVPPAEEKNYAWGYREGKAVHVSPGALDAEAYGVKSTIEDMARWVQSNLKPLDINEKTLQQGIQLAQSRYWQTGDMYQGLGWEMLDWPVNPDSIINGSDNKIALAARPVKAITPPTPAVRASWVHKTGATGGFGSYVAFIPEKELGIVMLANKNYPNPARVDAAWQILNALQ
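AmpC (5.3 nM in the dispensed reagent) in 20 mM phosphate pH 7.0 with 0.01% (detergent screen) or 0.0001% Triton X-100 was preincubated with compounds for 15 min at room temperature. Nitrocefin was then added from an 800 uM solution, and hydrolysis was followed at 480 nm.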
AmpC no deterg: qHTS Inhibitors of AmpC Beta-Lactamase (assay without detergent); AID 485341, 2010; Potency, µM (doses to about 57.1 µM), for inactives: top-dose activity change, negative = inhibition, hits mostly inhibitors; AmpC nitrocefin hydrolysis, absorbance 480 nm, 0.0001% Triton; 330,000 tested, 0.52% active; P00811;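 further: plate controls were no compound for no effect and no enzyme for full effect; nearly all actives have a fitted effect of over 20% in size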
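20 mM phosphate pH 7.0 + 0.01% (detergent screen) or 0.0001% Triton X-100; 5.3 nM AmpC reagent; cpd preinc 15 min RT; nitrocefin (800 uM stock) to start; A480 q20 s × 4 min; Activity was normalised to no-enzyme and no-compound control wells.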
Sm TGR block: qHTS Assay for the Inhibitors of Schistosoma Mansoni Peroxiredoxins | Potency, µM (highest dose often 114 µM), for inactives: at the top dose activity change, negative = inhibition, hits mostly inhibitors | purified TGR, DTNB reduction, TNB absorbance 405 nm | Schistosoma mansoni thioredoxin glutathione reductase (TGR), Q962Y6 | 360,000 tested, 3% active; further: nearly all actives have a fitted effect of over 60% in size
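TGR 20 nM + NADPH 100 uM (dispensed conc.), cpd preinc 15 min RT; start with NADPH (500 uM addition) then DTNB (15 mM addition). Kinetic TNB absorbance, 405 nm filter. Four-parameter Hill fit across titration.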
* hit, by the source's call; ? = inconclusive; . = not tested or not shown; ! = not confirmed by another sample; [ ] = remark or other dose. The call rests on the fitted dose curve; in most records, active means well fitted curve in the direction sought with a large enough effect; inconclusive means small, poorly fitted or top-dose-only effect, or another doubt; inactive means no such curve, though single readings can be large; an effect the other way counts as inactive or inconclusive. Unless noted, on the % scale 0 is the no-effect control and ±100 the full control effect; potency means the concentration at half of the fitted maximal effect.

SMILES	AmpC inh detg	AmpC no deterg	Sm TGR block
COc1ccc(-c2nc3sc(CCNC(=O)c4cc(Cl)ccc4OC)c(C)n3n2)cc1	-8%	.	4%
Cc1[nH]n(-c2ncc(-c3ccccc3)s2)c(=O)c1C(c1ccc(Cl)cc1)C(C#N)C#N (stereo not drawn)	-12%	32µM*	?
COc1ccc(CCNC(=O)Cn2ncc3c(C)n(Cc4ccccc4F)c(C)c3c2=O)cc1OC	2%	.	-6%
O=C1Nc2ccccc2N2CCCC12 (stereo not drawn)	8%	-40%	?
Cn1c(=O)c2c(nc(NCc3ccccc3)n2Cc2ccc(Cl)c(Cl)c2)n(C)c1=O	11%	.	10%
CCOc1ccc(C(=O)Nc2cccc(-c3nc4cccnc4s3)c2C)cc1OCC	19%	.	-5%
CC(=O)c1cccc(NC(=O)N2CCC(CN3CCCCC3)CC2)c1	-2%	.	0%
COc1ccc(NC(=O)CSc2nc(-c3ccc(OC)c(OC)c3)[nH]c2-c2ccc(C)cc2)cc1	6%	.	7%
NC(=O)c1cc(N2C(=O)C=CC2=O)ccc1Cl	-8%	-27%	0.4µM*
COC(=O)c1cc(NC(=O)Cn2ncc3c([nH]c4ccccc43)c2=O)cc(C(=O)OC)c1	-1%	.	-2%
Cc1ccc(C(=O)Nc2ccc3oc(-c4ccc(C(C)(C)C)cc4)nc3c2)cc1	19%	.	-1%
Cc1c(C(=O)Nc2cccc(C(F)(F)F)c2)sc2nc[nH]c(=O)c12	-7%	.	-1%
COc1ccccc1N=Nc1ccc(O)c2ncccc12	-7%	-11%	-35%
CCc1ccccc1NC(=O)CNC(=O)CCc1nc2sc3c(c2c(=O)[nH]1)CCCC3	?	32µM*	18%
CC(=O)NC(=S)c1c(N)n(Cc2ccccc2)c(=O)n(C)c1=O	5%	-35%	-5%
COc1ccccc1OCC(=O)Nc1ccc(N2CCCCC2)cc1	-9%	-20%[11.4 µM]	0%
O=C(O)Cc1c(O)ccc2ccccc12	0%	-11%	-16%
COc1cc(/C=N\NC(=O)CN2CCOCC2)ccc1OCC(=O)Nc1ccc(C)c(C)c1	2%	149%	89µM*
Oc1ccc(Br)cc1CN1CCCCCCC1	?	-13%	-1%
CCOc1ccc(NC(=O)CN(C)C(=O)c2ccncc2)cc1OCC	8%	-53%	25µM*
CC1=C(C(=O)OCC(Cl)(Cl)Cl)N2C(=O)C(NC(=O)Cc3ccccc3)C2SC1 (stereo not drawn)	-2%	-29%	-1%
COc1ccc([C@]23Cc4cc(OC)c(OC)cc4C(O2)C2=C(CC4(CCCCC4)OC2=O)O3)cc1	-8%[22.9 µM]	-8%[11.4 µM]	?
O=C(NCC(c1cccnc1)N1CCc2ccccc2C1)C(=O)Nc1cccc(Cl)c1 (stereo not drawn)	14%	.	-2%
Cc1cccc(-c2nc(CS(=O)CC(=O)NC3CCCC3)c(C)o2)c1 (stereo not drawn)	-9%	-11%	13µM*
COc1ccccc1NC(=O)C1=C(C)NC(SCC(=O)Nc2ccc(C(=O)O)cc2)=C(C#N)C1c1cccs1 (stereo not drawn)	0%	-56%	45µM*
SMILES	AmpC inh detg	AmpC no deterg	Sm TGR block
CC1C(=O)O[C@@H]2C[C@@H](C)[C@@H]3CCC(=O)[C@@]3(C)[C@@H](O)[C@H]12 (stereo partly drawn)	4%	-1%	7%
CCOC(=O)c1cnc(SSc2ncc(C(=O)OCC)c(N)n2)nc1N	?	127%	50µM*
Cc1ccc(S(=O)(=O)C(CNC(=O)Cc2ccc(Cl)cc2)c2cccs2)cc1 (stereo not drawn)	-3%	.	-29%
COc1ccc(Cl)cc1C(=O)NCc1ccco1	-3%	-16%	45µM*
Cn1c(=O)oc2cc(NC(=O)CCl)ccc21	-3%	-4%	10µM*
COc1cc(OC)c(N(C)C(=O)c2cn(C3CCCC3)c(=O)c3c2c2ccccc2n3C)cc1Cl	-4%	.	-12%
CCS(=O)(=O)c1oc(-c2ccc(F)cc2)nc1S(=O)(=O)c1ccc(Br)cc1	6%	.	0.63µM*
Cc1nc2cccnc2n1C1CCN(S(=O)(=O)c2ccc(C(C)C)cc2)CC1	-1%	.	0%
Cc1ccccc1C(=O)N1CCN(CCc2ccccn2)CC1	19%	.	5%
CC(OC(=O)/C=C/c1ccco1)C(=O)NC1CCCCC1C (stereo not drawn)	?	-11%	45µM*
Cc1nc2ccc([N+](=O)[O-])cc2nc1C	2%	-17%	4%
NCc1c(O)ccc2ccccc12	-1%	-12%	13µM*
O=C(N/C=C/c1ccco1)OCc1ccccc1	-13%	-27%	45µM*
O=C(Nc1cccc2ccccc12)N1CC=C(c2ccccc2)CC1	-7%	-16%	-1%
Cc1ccccc1NC1=C/C(=N\S(=O)(=O)c2ccc(C(=O)O)cc2)c2ccccc2C1=O	?	-26%	?
